Sampled rows, rich in hits. Any-hit rate of the full collection: about 2%.
PME-1 primary: PME-1 inhibitors via competitive probe labeling, primary screen, biochemical, fluorescence polarization, FP-Rh probe, HTS; Protein phosphatase methylesterase 1 (Homo sapiens), Q9Y570; recombinant PME-1; inhibition, % at 5.9 µM; hit rate 0.53% among 320,000;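 active = inhibition above the campaign mean of all compounds plus 3 SD, cut at about 26% in these data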;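 note: competitive labeling of PME-1 active site by serine hydrolase directed probe; inhibitors block probe labeling so polarization falls and inhibition rises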
Fam108B inh: mouse Fam108B serine hydrolase inhibitors, primary screen, counter-screen for RBBP9 inhibitor project, biochemical, fluorescence polarization | hit rate 0.33% among 300,000 | inhibition, % at 9.51 µM | AID 1947, 2009 | recombinant Fam108B, FP-Rh probe fluorescence polarization;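 active = inhibition above the screen mean inhibition plus 3 SD, computed separately per campaign, cut at about 18% in these data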;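 note: inhibitors lower polarization as less probe binds the enzyme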
LYPLA1 counter: LYPLA1 inhibitors, primary screen, counter-screen for PME1 inhibitor project, biochemical, fluorescence polarization, FP-Rh probe ABPP | inhibition, % at 5.9 µM | recombinant LYPLA1 | hit rate 0.16% among 320,000 | Acyl-protein thioesterase 1 (Homo sapiens), O75608;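 active = inhibition above the mean of all tested compounds plus 3 SD, set per campaign, cut at about 14% in these data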;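 note: inhibitors block serine hydrolase probe labeling of LYPLA1 so polarization falls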
GSTO1 inh: inhibitors of recombinant GSTO1, primary screen, counter-screen for RBBP9 inhibitor project, biochemical, fluorescence polarization; Glutathione S-transferase omega-1 (Homo sapiens), P78417; activity-based probe fluorescence polarization; inhibition, % at 5.96 µM; hit rate 1.1% among 300,000;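 active = inhibition above the campaign mean inhibition plus 3 SD, cut at about 35% in these data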
LYPLA2 inh: LYPLA2 inhibitors, primary screen, counter-screen for PME1 inhibitor project, biochemical, fluorescence polarization, FP-Rh probe ABPP | Acyl-protein thioesterase 2 (Homo sapiens), O95372 | recombinant LYPLA2 | inhibition, % at 5.9 µM | hit rate 0.38% among 320,000;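 active = inhibition above the screen-wide mean plus 3 SD, limit set per campaign, cut at about 26% in these data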
PREPL inh: PREPL enzyme inhibitors, primary screen, biochemical, fluorescence polarization; inhibition, % at 5.96 µM; hit rate 0.68% among 320,000; AID 2751, 2010; recombinant PREPL, fluorescence polarization activity-based probe; Prolyl endopeptidase-like (Homo sapiens), Q4J6C6; in the data active = inhibition above about 43%
Target sequence (Q4J6C6 whole entry, looked up): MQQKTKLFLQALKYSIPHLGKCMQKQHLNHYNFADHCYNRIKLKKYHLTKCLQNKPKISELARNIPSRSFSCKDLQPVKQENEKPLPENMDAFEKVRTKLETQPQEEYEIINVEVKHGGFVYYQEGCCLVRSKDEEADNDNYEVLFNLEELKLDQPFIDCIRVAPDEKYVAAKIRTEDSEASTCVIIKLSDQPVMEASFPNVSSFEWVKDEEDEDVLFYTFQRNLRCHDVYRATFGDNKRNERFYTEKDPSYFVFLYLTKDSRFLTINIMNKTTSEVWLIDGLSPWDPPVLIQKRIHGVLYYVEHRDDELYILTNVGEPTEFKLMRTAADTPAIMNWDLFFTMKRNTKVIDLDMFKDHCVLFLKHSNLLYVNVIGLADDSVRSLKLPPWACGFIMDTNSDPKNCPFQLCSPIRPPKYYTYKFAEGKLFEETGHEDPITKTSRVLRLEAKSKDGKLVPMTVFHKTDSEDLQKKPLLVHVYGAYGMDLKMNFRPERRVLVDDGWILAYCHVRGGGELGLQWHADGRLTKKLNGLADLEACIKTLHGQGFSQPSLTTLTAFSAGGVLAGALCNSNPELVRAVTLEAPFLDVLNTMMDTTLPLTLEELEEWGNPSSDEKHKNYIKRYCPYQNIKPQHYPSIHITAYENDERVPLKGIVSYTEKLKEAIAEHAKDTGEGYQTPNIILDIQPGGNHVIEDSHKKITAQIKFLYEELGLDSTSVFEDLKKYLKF
Numbers stand for hits.

N#CCC(N)=C(C#N)C#N was read as PME-1 primary inactive, Fam108B inh inactive, LYPLA1 counter inactive, GSTO1 inh 79, LYPLA2 inh inactive and PREPL inh inactive.
N#C/C(=C(\O)c1cc(Cl)sc1Cl)c1nc2ccccc2[nH]1 was read as PME-1 primary 35, Fam108B inh inactive, LYPLA1 counter inactive, GSTO1 inh inactive, LYPLA2 inh inactive and PREPL inh inactive.
For CCCCN(C)CC(O)Cn1cc(/C=C/C(=O)c2ccc(C)cc2)c2ccccc21 (centres undefined) the results were PME-1 primary inactive, Fam108B inh inactive, LYPLA1 counter inactive, GSTO1 inh inactive, LYPLA2 inh inactive and PREPL inh 44.5.
For O=C(O)COc1ccc(/C=N/NC(=O)COc2nsnc2N2CCOCC2)cc1 the results were PME-1 primary inactive, Fam108B inh inactive, LYPLA1 counter inactive, GSTO1 inh inactive, LYPLA2 inh inactive and PREPL inh inactive.
For O=C(NNc1nc2cc3c(cc2s1)OCCO3)c1ccc(F)cc1 the results were PME-1 primary inactive, Fam108B inh inactive, LYPLA1 counter inactive, GSTO1 inh inactive, LYPLA2 inh inactive and PREPL inh inactive.
`Nc1ccc2oc(-c3cc(Br)ccc3Cl)nc2c1` gave PME-1 primary 28, Fam108B inh inactive, LYPLA1 counter inactive, GSTO1 inh inactive, LYPLA2 inh inactive and PREPL inh inactive.
Cc1ccc(C(=O)NC2(O)C(=O)c3ccccc3C2=O)cc1C was read as PME-1 primary inactive, Fam108B inh inactive, LYPLA1 counter inactive, GSTO1 inh 75, LYPLA2 inh inactive and PREPL inh inactive.
`Cc1onc(-c2ccccc2)c1C(=O)NCCc1ccncc1` gave PME-1 primary inactive, Fam108B inh inactive, LYPLA1 counter inactive, GSTO1 inh inactive, LYPLA2 inh inactive and PREPL inh inactive.
Screening CCN(CC)S(=O)(=O)c1ccc(Cl)c(NC(=O)COC(=O)c2cccn2C)c1 returned PME-1 primary 33, Fam108B inh inactive, LYPLA1 counter inactive, GSTO1 inh inactive, LYPLA2 inh inactive and PREPL inh inactive.
Screening Cc1nc(C(=O)NC2CCCCC2)sc1C1(C)CC(c2cccnc2)=NO1 (centres undefined) returned PME-1 primary inactive, Fam108B inh inactive, LYPLA1 counter inactive, GSTO1 inh inactive, LYPLA2 inh 26 and PREPL inh inactive.
Screening NC(=O)c1ccc(Oc2cccc3cccnc23)c([N+](=O)[O-])c1 returned PME-1 primary inactive, Fam108B inh inactive, LYPLA1 counter inactive, GSTO1 inh inactive, LYPLA2 inh inactive and PREPL inh inactive.
Screening COc1ccc(/C=C2\CN(Cc3ccccc3)C/C(=C\c3ccc(OC)c(O)c3)C2=O)cc1O returned PME-1 primary 27, Fam108B inh inactive, LYPLA1 counter inactive, GSTO1 inh inactive, LYPLA2 inh inactive and PREPL inh inactive.
`Cc1[nH]c2ccccc2c1N=Nc1ccccc1C(=O)O` gave PME-1 primary 30, Fam108B inh inactive, LYPLA1 counter inactive, GSTO1 inh inactive, LYPLA2 inh inactive and PREPL inh inactive.
Screening CCOC(=O)C1=C(C)OC(N)=C(C#N)C1c1ccoc1 (centres undefined) returned PME-1 primary inactive, Fam108B inh inactive, LYPLA1 counter inactive, GSTO1 inh inactive, LYPLA2 inh inactive and PREPL inh inactive.
CCCC(=O)c1ccc(N2CCN(C(=O)c3ccccc3)CC2)c(F)c1 was read as PME-1 primary inactive, Fam108B inh inactive, LYPLA1 counter inactive, GSTO1 inh inactive, LYPLA2 inh inactive and PREPL inh inactive.
Screening Cc1ccc(NC(=O)CSc2ccc3c(c2)OCCO3)nc1 returned PME-1 primary inactive, Fam108B inh inactive, LYPLA1 counter inactive, GSTO1 inh inactive, LYPLA2 inh inactive and PREPL inh inactive.
COc1cc(/C=N/Nc2nc3ccccc3[nH]2)cc(OC)c1O was read as PME-1 primary inactive, Fam108B inh inactive, LYPLA1 counter inactive, GSTO1 inh 73.3, LYPLA2 inh inactive and PREPL inh inactive.
Screening O=[N+]([O-])c1cc(C2Nc3cccc4cccc(c34)N2)ccc1Cl returned PME-1 primary inactive, Fam108B inh inactive, LYPLA1 counter inactive, GSTO1 inh inactive, LYPLA2 inh inactive and PREPL inh inactive.
For Cc1cccc(NC(=O)CCNS(=O)(=O)c2ccc3[nH]c(=O)oc3c2)c1 the results were PME-1 primary inactive, Fam108B inh inactive, LYPLA1 counter inactive, GSTO1 inh inactive, LYPLA2 inh inactive and PREPL inh inactive.
Clc1ccccc1-c1nc(-c2ccc(Br)o2)no1 was read as PME-1 primary inactive, Fam108B inh inactive, LYPLA1 counter inactive, GSTO1 inh inactive, LYPLA2 inh inactive and PREPL inh inactive.
`Cc1ccc(C)n1Cc1ccc(C(=O)O)cc1` gave PME-1 primary inactive, Fam108B inh 37, LYPLA1 counter inactive, GSTO1 inh 59, LYPLA2 inh inactive and PREPL inh inactive.
For CC(=O)NC1=NN(C(C)=O)C(C)(c2ccc(C)o2)S1 (centres undefined) the results were PME-1 primary inactive, Fam108B inh inactive, LYPLA1 counter inactive, GSTO1 inh inactive, LYPLA2 inh inactive and PREPL inh inactive.
Screening CS(=O)(=O)N1CCC(C(=O)NCc2ccc(Cl)cc2)CC1 returned PME-1 primary inactive, Fam108B inh inactive, LYPLA1 counter inactive, GSTO1 inh inactive, LYPLA2 inh inactive and PREPL inh inactive.
Cc1ccc(S(=O)(=O)NCCSc2nnnn2-c2ccccc2)cc1 was read as PME-1 primary inactive, Fam108B inh inactive, LYPLA1 counter inactive, GSTO1 inh inactive, LYPLA2 inh inactive and PREPL inh inactive.
CCOC(=O)NC1(Nc2ccc(C)cc2)Oc2ccccc2O1 was read as PME-1 primary inactive, Fam108B inh inactive, LYPLA1 counter inactive, GSTO1 inh 81.7, LYPLA2 inh inactive and PREPL inh inactive.
COc1ccc(S(=O)(=O)N(C)C)cc1NC(=O)Cc1c[nH]c2ccccc12 was read as PME-1 primary 78, Fam108B inh inactive, LYPLA1 counter inactive, GSTO1 inh inactive, LYPLA2 inh inactive and PREPL inh inactive.
CCS(=O)(=O)c1ncc(Cl)c(C(=O)Nc2ccc(S(=O)(=O)N(C)c3ccccc3)cc2)n1 was read as PME-1 primary inactive, Fam108B inh inactive, LYPLA1 counter inactive, GSTO1 inh inactive, LYPLA2 inh inactive and PREPL inh inactive.
`O=C(CCl)N=c1sccn1Cc1ccccc1Cl` gave PME-1 primary inactive, Fam108B inh inactive, LYPLA1 counter inactive, GSTO1 inh 102.0, LYPLA2 inh inactive and PREPL inh inactive.
CC1=C(Nc2ccc(C(=O)O)cc2)C(=O)c2ccccc2C1=O was read as PME-1 primary inactive, Fam108B inh inactive, LYPLA1 counter inactive, GSTO1 inh inactive, LYPLA2 inh inactive and PREPL inh inactive.

Screening results: PubChem, The Scripps Research Institute Molecular Screening Center
